Unmarked numbers belong to inactive results. Activity calls are given as the source filed them.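 How the source made its calls: active means z-score of at least 1.8 in each of two replicates, scored against plate mean and spread of sample wells; inactive means the rest.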
Assay: galactose survival enhancers in mitochondrial complex I cybrids – cell-based, galactose medium, ATP luminescence, primary screen (AID 1645843);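 further: positive z means more ATP and so rescue of galactose-driven cybrid death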
Conditions: complex I mutant cybrid cells, 72 h, hits give high values

Compound	z-score
Cc1cc(CC(=O)Nc2cc(C)nn2C2CCCCC2)on1	0.225
O=C1CC(C(=O)N2CCc3sccc3C2)c2cc(F)ccc2N1 (centres undefined)	4.16 (active)
Cc1ccccc1-n1cc(-c2ccnc(NCc3nnc4n3CCCC4)n2)cn1	-0.305
Cc1ccccc1-c1cccc(C(=O)c2nccn2C)c1	-0.54
CN1CCN(C(=O)c2ccc3c(c2)CCO3)CC1=O	0.07
CN1CCN(C2CCCCCC2)CC1CCO (centres undefined)	-0.575
CCC1(CNC(=O)Nc2nc(C)ns2)CCC1	1.42
COc1ccc(N2CCN(C(=O)Nc3nc(C)ns3)CC2(C)C)cc1	-0.445
CCn1ncc2[nH]c(-c3c(OC)ccc4ccccc34)nc21	0.04
CC(C)c1ncc(C(=O)N2CCC(n3cc(-c4ccccn4)nn3)CC2)cn1	0.26
CCC(CC)CN1CCC(NS(C)(=O)=O)CC1	-0.53
CCC(CC)(CCC#N)CNC1COC2(CCCC2)C1 (centres undefined)	-0.555
CCC1(CC)CC1C(=O)N1CCC(n2cc(C(C)(C)O)nn2)CC1 (centres undefined)	-0.515
C=C1C2(C(=O)N3CCCC(C(=O)N4CCOCC4)C3)CCC(C2)C1(C)C (centres undefined)	-0.555
COC(=O)CCC1CCN(C(=O)CCC(C)C)CC1	-0.56
O=C1NCCN(C(=O)c2ccccc2)C1Cc1ccccc1 (centres undefined)	-0.54
COc1ccc(C(=O)N2CCNC(=O)C2Cc2ccccc2)cc1F (centres undefined)	-0.505
O=C(Nc1cccc(N2CCCC2=O)c1)c1cc(C(F)(F)F)ccc1Cl	-0.405
Cc1nn(C)cc1-c1ccnc(N2CCN(Cc3ccc(F)cc3)C(=O)C2)n1	0.865
Cc1ccccc1N1CCCN(C(=O)CCC(C)C)CC1	3.28 (active)
CC(C)CN(C)Cc1cn(C2CCN(C3CCCCCC3)CC2)nn1	-0.485
COc1ccc(-c2ccc3cc(Cl)ccc3n2)c(OC)c1	1.15
Cc1cccc2c(C(=O)N(C)C(C)C)cc(-c3cnn(C(C)C)c3)nc12	2.17 (active)
Cc1nn(C)c(C)c1-c1ccnc(N2CCC(C(=O)NCc3ccccn3)CC2)n1	1.16

Reference: PubChem BioAssay
